Our source for the cell viability values is the supplement of paper PMC8699584.

The test system of one experiment is Molm13. In words: cell viability relative to DMSO control (bortezomib = 0%); higher = less growth inhibition. Particulars: 10 nM; 72 h. The method in brief: (§1)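 Acute myeloid leukemia cells, 1000 per well in 50 µL, were incubated for 72 h on 384-well plates with 679 approved and investigational compounds, each at a single 10 nM dose. Viability was read by CellTiter-Glo luminescence. Values were expressed as percentages through per-plate linear regression against DMSO-treated (100%) and positive-control-treated (0%) cells.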

The test system of the next experiment is Mv4-11. The experiment is described as above. The settings on record: 10 nM; 72 h. The method in brief:
as §1

± gives the standard deviation of the averaged measurements.

Usually cell viability stands for a read-out of living cells in per cent, often relative to untreated cells. As to `CCCCCCCCCCCCC/C=C/[C@H](O)[C@@H](N)CO` [L-threo-Sphingosine C-18], the cell viability came to 94 ± 9.1% in the experiment with Molm13 and 113 ± 2.5% in the experiment on Mv4-11.
For `Cc1cc(Nc2ncc(Cl)c(Nc3ccccc3S(=O)(=O)C(C)C)n2)c(OC(C)C)cc1C1CCNCC1` [LDK378(Ceritinib)], in that order: 110 ± 4.9% and 103.8 ± 0.72%.
Taken in the same sequence, the figures for `COc1c(C)c(C(=O)c2ccc(N)c(C(=O)O)c2)n2ccccc12` were 107 ± 23% and 114 ± 7.3%.
For `CC(=O)Nc1cccc(-n2c(=O)n(C3CC3)c(=O)c3c(Nc4ccc(I)cc4F)n(C)c(=O)c(C)c32)c1`, the cell viability in the experiment on Molm13 worked out at 101 ± 25%; with Mv4-11, 107 ± 1.9%.
With `Oc1cc(-c2nc(-c3ccccc3)[nH]c2-c2ccncc2)ccc1Cl`, the figures for the cell viability with Molm13 and in the experiment on Mv4-11 were 105 ± 34% and 105 ± 3.6%, respectively.
For `N#CC[C@H](C1CCCC1)n1cc(-c2ncnc3[nH]ccc23)cn1` [Ruxolitinib], in that order: 105 ± 10% and 111.1 ± 0.83%.
With `CC1(C)CN(C(=O)c2ccc(-c3cccc4nc(NC(=O)C5CC5)nn34)cc2)C1` [Solcitinib], the cell viability with Molm13 amounted to 115 ± 6.5%; in the experiment with Mv4-11, 114 ± 3.3%.
For `CC(C)CCN1c2nc(Nc3cc(F)c(O)c(F)c3)ncc2N(C)C(=O)C1C` (centres undefined), in that order: 100 ± 14% and 114 ± 6.3%.
Taken in the same sequence, the figures for `CC(C)N(CCC(=O)c1ccc2ccccc2c1)Cc1ccccc1` were 96.8 ± 7% and 111 ± 1.4%.
Taken in the same sequence, the figures for `COc1cc(N2CCC(N3CCN(C)CC3)CC2)ccc1Nc1ncc(Cl)c(Nc2ccccc2P(C)(C)=O)n1` [Brigatinib] were 115 ± 41% and 108 ± 28%.
On to `CNC(=O)c1cc(Oc2ccc(NC(=O)Nc3ccc(Cl)c(C(F)(F)F)c3)cc2)ccn1` [Sorafenib], for which the values for the cell viability in the experiment with Molm13 and in the experiment with Mv4-11 were 53.7 ± 6.9% and 47.8 ± 9.4%, respectively.
Taken in the same sequence, the figures for `Cn1cc(C2=C(c3cn(CCCN)c4ccccc34)C(=O)NC2=O)c2ccccc21` [Bisindolylmaleimide VIII (acetate)] were 111 ± 18% and 119 ± 26%.
